Measured values as given in PubChem BioAssay.
Calls of active or inactive are those of the source.

Tests used:
[1] = compound effects on lung adenocarcinoma cell viability – A549, calcein-AM fluorescence, 48 h, basal, profiling panel (AID 1162); conditions: higher = more signal
[2] = compound effects on differentiated 3T3-L1 adipocyte viability – cell-based, 3T3-L1 adipocytes, calcein-AM fluorescence, 48 h, basal, profiling panel (AID 1163); conditions: 3T3-L1 adipocytes viability, higher = more signal
[3] = compound effects on hepatocellular carcinoma cell viability – HepG2, calcein-AM fluorescence, 48 h, basal, profiling panel (AID 1164); conditions: higher = more signal
[4] = compound effects on multiple myeloma cell viability – MM1S, calcein-AM fluorescence, 48 h, basal, profiling panel (AID 1165); conditions: higher = more signal
[5] = calcein-AM signal in unstimulated myeloma cells – cell-based, calcein-AM fluorescence, 48 h, PK04 Diversity Set, profiling panel (AID 1166); conditions: RPMI8226 myeloma viability, higher = more signal;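 also: cells grown under basal conditions without added stimulus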
[6] = JC-1 mitochondrial signal, unstimulated HepG2 cells – cell-based, JC-1 fluorescence, 24 h, 100 nL compound, profiling panel (AID 1167); conditions: HepG2 mitochondrial potential, higher = more signal
[7] = JC-1 mitochondrial signal, unstimulated adipocytes – cell-based, JC-1 fluorescence, 3T3-L1 adipocytes, 24 h, 100 nL compound, profiling panel (AID 1168); conditions: JC-1 mitochondrial fluorescence, higher = more signal, called active from +8 up or from −8 down
[8] = JC-1 mitochondrial signal, unstimulated myeloma cells – cell-based, JC-1 fluorescence, RPMI8226, 24 h, 100 nL compound, profiling panel (AID 1169); conditions: JC-1 mitochondrial potential fluorescence, higher = more signal
[9] = JC-1 mitochondrial signal, unstimulated MM1S myeloma – cell-based, JC-1 fluorescence, 24 h, 100 nL compound, profiling panel (AID 1170); conditions: MM1S mitochondrial potential, higher = more signal
[10] = resazurin metabolic signal in A549 cells – cell-based, resazurin fluorescence, 24 h, PK04 Diversity Set, profiling panel (AID 1171); conditions: A549 viability, higher = more signal, called active from +8 up or from −8 down
Also: test concentration not given here.

SMILES	z-score [1]	z-score [2]	z-score [3]	z-score [4]	z-score [5]	z-score [6]	z-score [7]	z-score [8]	z-score [9]	z-score [10]
COC(=O)CC=C[C@@H](C)[C@@H](C=NO[C@H](C)c1cn([C@H](CO)Cc2ccccc2)nn1)NS(=O)(=O)c1ccc(C)cc1	-0.775	-0.0125	-0.647	-0.0023	-0.254	-0.416	-2.46 (inactive)	0.696	0.571	-0.102 (inactive)
COc1cccc([C@H]2Oc3ccc(OC)cc3C(=NOC[C@@H](O)[C@H]3O[C@@H]4OC(C)(C)O[C@@H]4[C@H]3O)[C@@H]2O)c1	-0.0077	0.568	-1.49	-0.174	-0.684	-1.27	-0.751 (inactive)	-0.578	0.49	-0.794 (inactive)
CCOC(=O)[C@H](Cc1ccccc1)NC(=O)CCC1CC(OC(=O)NCCc2ccc(F)cc2)CC2(CCCC(COC(=O)NCC3CCCCC3)O2)O1 (stereo not given in full)	1.35	-0.78	0.901	-3.14	0.219	0.809	0.367 (inactive)	-0.0221	-1.29	0.384 (inactive)
C#CCCCON=C1[C@H]2CCn3c(=O)n(-c4ccccc4)c(=O)n3[C@H]2[C@H](O)[C@@H]2O[C@H]12	-0.212	0.356	1.09	0.0128	-0.352	0.85	0.182 (inactive)	1.03	-0.61	-1.39 (inactive)
CC(C)C[C@H](NC(=O)CCC1CC(OC(=O)NCc2cccc3ccccc23)CC2(CCCC(COC(=O)NCc3ccccc3)O2)O1)C(=O)NCC(c1ccccc1)c1ccccc1 (stereo not given in full)	-0.375	0.111	-0.429	-3.53	-0.971	-0.341	0.922 (inactive)	-0.802	-0.715	0.337 (inactive)
CCOC(=O)[C@H](CC(C)C)NC(=O)CCC1CC(OC(=O)NCc2cccc3ccccc23)CC2(CCCC(COC(=O)NCc3ccncc3)O2)O1 (stereo not given in full)	0.357	-0.0315	-0.215	-3.43	-1.8	0.991	0.666 (inactive)	-0.12	-1.14	0.645 (inactive)
C#CCCCON=C1C[C@@H](O)[C@@H](O)[C@@H]2[C@@H]3C(=O)N(c4ccc(F)cc4F)C(=O)[C@@H]3CC[C@@H]12	-0.194	-0.566	-1.07	0.344	-0.865	0.843	-1.15 (inactive)	0.0995	-0.413	0.193 (inactive)
CC=CC1=C(CO)C(=O)[C@@H]2O[C@@H]2C1=O	-0.912	-1.18	-0.88	-3.5	-2.88	-1.86	-0.316 (inactive)	-1	-2.1	-0.315 (inactive)
CCOC(=O)[C@H](Cc1ccccc1)NC(=O)CCC1CC(OC(=O)NCCc2ccc(F)cc2)CC2(CCCC(COC(=O)NCCCN3CCCC3=O)O2)O1 (stereo not given in full)	1.57	-0.0501	0.43	0.356	-0.335	0.668	-0.182 (inactive)	0.437	-1.09	-0.972 (inactive)
CCOC(=O)[C@H](Cc1ccccc1)NC(=O)CCC1CC(OC(=O)NCc2ccc3c(c2)OCO3)CC2(CCCC(COC(=O)NCCC(C)C)O2)O1 (stereo not given in full)	0.339	1.36	-1.58	-3.41	-3.9	0.162	-0.375 (inactive)	-0.212	-1.32	-0.149 (inactive)
O=C(C=Cc1ccc2c(c1)OCO2)c1ccc(F)cc1	-0.182	0.867	-0.358	-3.26	-3.41	-0.698	-0.211 (inactive)	-0.811	-0.286	0.275 (inactive)
CCc1cc2c(nc1CC)CCN(CCC(C)=NO[C@H](C)c1cn([C@@H]3COC[C@H]3O)nn1)C2	0.821	-0.744	1.75	0.546	-0.329	0.338	0.367 (inactive)	-0.121	-0.676	-0.574 (inactive)
CCc1cc2c(nc1CC)CCN(CCC(C)=NO[C@@H](C)c1cn([C@H](CO)Cc3ccccc3)nn1)C2	0.669	0.367	1.8	0.73	0.18	2.44	0.254 (inactive)	-0.279	-0.525	0.0367 (inactive)
CO[C@@H]1COC(=O)CC=C[C@H](C)[C@H](OC)COC(=O)[C@H](C)NC(=O)CC=C[C@H]1C	0.296	0.256	0.64	-0.0284	0.403	0.904	-0.878 (inactive)	0.403	0.273	0.932 (inactive)
CON=C(C)CCC(=O)OC[C@H]1O[C@H](c2ccccc2)C=C[C@@H]1Oc1ccc(OC)cc1	-0.208	-0.119	-0.646	-1.32	-0.0394	-1.05	0.0208 (inactive)	0.00696	-0.0885	0.525 (inactive)
CO[C@H]1COC(=O)CC=C[C@H](C)[C@@H](OC)COC(=O)[C@@H](C)NC(=O)CC=C[C@@H]1C	0.181	0.0797	-1.72	-0.227	0.0777	-0.0888	-1.76 (inactive)	-0.244	-0.582	0.66 (inactive)

SMILES	z-score [1]	z-score [2]	z-score [3]	z-score [4]	z-score [5]	z-score [6]	z-score [7]	z-score [8]	z-score [9]	z-score [10]
O=C1[C@H]2[C@H]3[C@H](O)[C@H](O)CC(=NOC[C@@H](O)COCc4ccco4)[C@H]3CC[C@H]2C(=O)N1c1ccc(F)cc1F	1.1	1.06	-0.0367	0.621	-0.478	0.501	-0.162 (inactive)	-0.117	-1.68	0.224 (inactive)
CC[C@@H](c1ccccc1)n1c(=O)n2n(c1=O)[C@H]1[C@H](O)[C@@H]3O[C@@H]3C(=NOC[C@@H](O)COCc3ccco3)[C@H]1CC2	-0.335	-0.193	-0.378	-0.0533	-0.736	-1.44	-0.368 (inactive)	-0.465	0.432	0.0367 (inactive)
CCOC(=O)C1=NO[C@]2(C=C(Br)C3(OCCCO3)[C@H]3O[C@H]32)C1	-0.718	-0.188	-0.186	-0.986	-0.172	-1.04	-0.207 (inactive)	0.157	0.199	0.0721 (inactive)
COC(=O)[C@@H]1CC[C@H](C)[C@@H](c2ccc(C)cc2)N1C(=O)c1ccc(C=NO[C@@H](C)c2cn([C@H](CO)Cc3ccccc3)nn2)cc1	0.724	-0.412	-0.759	-1.41	-1.92	-0.86	0.0596 (inactive)	-0.946	-0.901	-0.392 (inactive)
O=C1[C@H]2[C@H]3[C@H](O)[C@H](O)CC(=NO[C@@H]4O[C@H](CO)[C@@H](O)[C@H](O)[C@H]4O)[C@H]3CC[C@H]2C(=O)N1c1cccc(Oc2ccccc2)c1	-0.0287	-0.171	-0.733	0.411	-0.782	0.629	-0.235 (inactive)	0.142	-0.827	1.08 (inactive)
COC(=O)[C@H](C)NC(=O)CCC1CC(OC(=O)NCCc2ccc(F)cc2)CC2(CCCC(COC(=O)NCc3cccc(C(F)(F)F)c3)O2)O1 (stereo not given in full)	-0.925	0.704	-1.69	-3.48	-0.416	-0.15	-0.835 (inactive)	0.54	0.533	-0.0257 (inactive)
CO[C@H]1COC(=O)CC=C[C@@H](C)[C@H](OC)COC(=O)[C@@H]2CCCN2C(=O)CC=C[C@@H]1C	0.976	0.308	-0.259	0.491	-0.394	0.0843	-0.0391 (inactive)	-0.83	1.22	0.572 (inactive)
CCO[C@H](c1cc(OC)cc([N+](=O)[O-])c1OC)[C@H](C)C=CCC(=O)OC	1.23	-0.629	0.381	1.02	0.799	0.879	0.269 (inactive)	0.752	-0.929	-0.625 (inactive)
CC(CCN1CCc2nc(-c3ccccc3)c(-c3ccccc3)cc2C1)=NOC[C@@H](O)[C@H]1O[C@@H]2OC(C)(C)O[C@@H]2[C@H]1O	1.89	-0.144	1.62	-2.72	-0.676	2.55	-1.54 (inactive)	-0.109	0.0398	-0.555 (inactive)
Cc1cc2c(c(=O)o1)[C@@H](O)[C@H]1O[C@H]1C2=O	-0.223	0.374	0.123	0.65	-1.15	-0.352	-0.659 (inactive)	-0.141	0.0583	-0.588 (inactive)
COc1ccc(O[C@@H]2[C@H](O)CO[C@H]2C=Cc2ccccc2)cc1	0.576	0.759	0.898	-0.418	-0.483	0.364	0.0785 (inactive)	0.868	-0.121	-1.44 (inactive)
CC(=O)Nc1ccc([C@@H]2N[C@H](C(=O)O)CC[C@H]2C)cc1	0.858	0.122	-0.0918	0.402	-0.371	1.14	0.456 (inactive)	-0.355	-0.0501	-0.542 (inactive)
CCOC(=O)[C@H](CC(C)C)NC(=O)CCC1CC(OC(=O)NCCc2ccc(F)cc2)CC2(CCCC(COC(=O)NCCOc3ccccc3)O2)O1 (stereo not given in full)	-0.331	0.593	-2.7	-3.46	-3.56	-1.82	1.04 (inactive)	-0.462	-0.0103	0.169 (inactive)
CC(CCN1CCCCc2nc(C)c(C)cc21)=NO[C@H](C)c1cn([C@H](CO)Cc2ccccc2)nn1	0.277	0.72	-0.386	0.607	-1.4	-0.969	-2.1 (inactive)	0.686	-0.457	-0.0266 (inactive)
CCN1C(=O)[C@H]2[C@H]3[C@H](O)[C@H](O)CC(=O)[C@H]3CC[C@H]2C1=O	0.0697	0.015	-0.0937	0.14	-1.17	-0.531	-0.386 (inactive)	-0.0768	0.816	0.26 (inactive)
